# Measurements as given in article PMC7862700, “An all-to-all approach to the identification of sequence-specific readers for epigenetic DNA modifications on cytosine”.
# Key:
# Experiment in all cases: DAPPL (digital affinity profiling via proximity ligation, sequencing); 10 mM Tris-HCl pH 7.5, 50 mM NaCl, 1 mM DTT, 4% glycerol, room temperature, 30 min; GST-TFs on glutathione beads, 16-mer random dsDNA library, 0.1% formaldehyde crosslink after washing; high values mean tight binding
# Details in all cases: protein: recombinant; tags: N-terminal GST; dsDNA, one strand shown
# [1] = target: T1, FLI1 (Homo sapiens, UniProt Q01543 1-452)
# T1 sequence: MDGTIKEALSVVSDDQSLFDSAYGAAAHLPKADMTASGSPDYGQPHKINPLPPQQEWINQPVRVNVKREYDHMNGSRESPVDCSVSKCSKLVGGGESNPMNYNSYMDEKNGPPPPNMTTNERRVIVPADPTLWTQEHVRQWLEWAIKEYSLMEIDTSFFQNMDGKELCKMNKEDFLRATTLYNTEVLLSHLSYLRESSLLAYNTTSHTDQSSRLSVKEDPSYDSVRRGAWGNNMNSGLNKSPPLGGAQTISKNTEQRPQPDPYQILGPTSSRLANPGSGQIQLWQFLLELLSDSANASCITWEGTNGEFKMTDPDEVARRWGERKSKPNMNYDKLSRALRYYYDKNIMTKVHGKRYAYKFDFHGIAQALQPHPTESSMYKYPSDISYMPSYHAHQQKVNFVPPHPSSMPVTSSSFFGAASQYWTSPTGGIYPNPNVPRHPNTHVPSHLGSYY
# Method in brief: (§1)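 Yeast served to express human transcription factors as GST fusions, which were then captured on glutathione beads and labelled with DNA barcodes. Pooled with a tag-only sample, they were incubated with 200 nmole of a 16-mer random double-stranded DNA library for 30 min at room temperature in Tris/NaCl/DTT/glycerol buffer, washed, crosslinked with 0.1% formaldehyde, ligated by proximity, amplified by PCR and sequenced. Dividing each hexamer's read frequency for a factor by its frequency for the tag-only sample gives the binding signal.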
# [2] = target: T2, ELK1 (Homo sapiens, UniProt P19419 1-428)
# T2 sequence: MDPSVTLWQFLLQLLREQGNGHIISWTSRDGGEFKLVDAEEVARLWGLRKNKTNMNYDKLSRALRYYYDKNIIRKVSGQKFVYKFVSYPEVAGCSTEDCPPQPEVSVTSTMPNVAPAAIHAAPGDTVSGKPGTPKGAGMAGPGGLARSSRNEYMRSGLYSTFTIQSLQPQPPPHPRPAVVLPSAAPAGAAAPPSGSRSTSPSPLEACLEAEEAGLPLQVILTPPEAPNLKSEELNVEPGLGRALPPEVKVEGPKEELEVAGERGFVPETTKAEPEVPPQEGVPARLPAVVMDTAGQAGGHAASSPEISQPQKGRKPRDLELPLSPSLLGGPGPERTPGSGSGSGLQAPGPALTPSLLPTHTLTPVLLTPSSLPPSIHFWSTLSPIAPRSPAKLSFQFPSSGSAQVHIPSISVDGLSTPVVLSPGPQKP
# Method in brief: as §1
# [3] = target: T3, GABPA (Homo sapiens, UniProt Q06546 1-454)
# T3 sequence: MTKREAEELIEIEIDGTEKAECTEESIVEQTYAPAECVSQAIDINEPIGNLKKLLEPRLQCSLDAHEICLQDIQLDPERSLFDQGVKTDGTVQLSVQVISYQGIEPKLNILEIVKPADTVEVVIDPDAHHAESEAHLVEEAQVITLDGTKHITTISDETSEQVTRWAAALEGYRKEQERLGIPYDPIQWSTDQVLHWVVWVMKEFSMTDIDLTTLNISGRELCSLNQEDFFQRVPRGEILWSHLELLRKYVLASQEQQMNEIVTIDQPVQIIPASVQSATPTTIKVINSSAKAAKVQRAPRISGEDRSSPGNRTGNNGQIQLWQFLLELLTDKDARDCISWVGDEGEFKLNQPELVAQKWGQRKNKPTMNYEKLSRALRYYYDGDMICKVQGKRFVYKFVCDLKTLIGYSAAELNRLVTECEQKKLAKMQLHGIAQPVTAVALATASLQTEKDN
# Method in brief: as §1
# [4] = target: T4, ERG (Homo sapiens, UniProt P11308 1-479)
# T4 sequence: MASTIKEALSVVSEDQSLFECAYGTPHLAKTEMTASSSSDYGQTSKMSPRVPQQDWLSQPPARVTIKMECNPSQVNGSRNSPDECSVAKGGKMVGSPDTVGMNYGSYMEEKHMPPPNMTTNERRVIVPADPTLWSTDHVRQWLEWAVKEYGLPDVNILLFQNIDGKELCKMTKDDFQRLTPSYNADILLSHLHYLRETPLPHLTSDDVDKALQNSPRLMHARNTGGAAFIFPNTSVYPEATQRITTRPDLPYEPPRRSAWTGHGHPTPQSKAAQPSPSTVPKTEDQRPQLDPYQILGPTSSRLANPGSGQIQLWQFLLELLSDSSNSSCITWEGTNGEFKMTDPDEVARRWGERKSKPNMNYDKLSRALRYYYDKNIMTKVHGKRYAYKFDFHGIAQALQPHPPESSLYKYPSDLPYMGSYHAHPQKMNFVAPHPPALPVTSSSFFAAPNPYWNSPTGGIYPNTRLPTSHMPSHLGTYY
# Method in brief: as §1
# [5] = target: ELF1 (Homo sapiens, UniProt P32519 1-619)
# ELF1, sequence (P32519 whole entry): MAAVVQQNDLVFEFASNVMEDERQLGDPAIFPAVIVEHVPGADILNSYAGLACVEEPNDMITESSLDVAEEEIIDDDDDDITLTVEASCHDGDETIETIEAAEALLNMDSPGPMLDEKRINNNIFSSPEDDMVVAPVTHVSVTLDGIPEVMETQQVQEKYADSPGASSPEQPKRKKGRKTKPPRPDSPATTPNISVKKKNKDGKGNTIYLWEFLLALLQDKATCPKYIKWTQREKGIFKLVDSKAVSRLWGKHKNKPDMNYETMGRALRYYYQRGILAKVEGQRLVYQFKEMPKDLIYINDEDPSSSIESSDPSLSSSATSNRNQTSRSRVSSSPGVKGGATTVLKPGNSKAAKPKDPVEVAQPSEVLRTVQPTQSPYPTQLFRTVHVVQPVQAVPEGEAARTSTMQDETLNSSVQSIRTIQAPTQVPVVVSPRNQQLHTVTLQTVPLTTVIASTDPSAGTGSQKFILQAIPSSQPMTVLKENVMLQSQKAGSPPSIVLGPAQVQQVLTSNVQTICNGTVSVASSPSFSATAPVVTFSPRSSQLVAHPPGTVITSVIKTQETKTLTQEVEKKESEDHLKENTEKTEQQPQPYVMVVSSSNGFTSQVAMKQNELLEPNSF
# Method in brief: as §1
# [6] = target: T5, EHF (Homo sapiens, UniProt Q9NZC4 1-300)
# T5 sequence: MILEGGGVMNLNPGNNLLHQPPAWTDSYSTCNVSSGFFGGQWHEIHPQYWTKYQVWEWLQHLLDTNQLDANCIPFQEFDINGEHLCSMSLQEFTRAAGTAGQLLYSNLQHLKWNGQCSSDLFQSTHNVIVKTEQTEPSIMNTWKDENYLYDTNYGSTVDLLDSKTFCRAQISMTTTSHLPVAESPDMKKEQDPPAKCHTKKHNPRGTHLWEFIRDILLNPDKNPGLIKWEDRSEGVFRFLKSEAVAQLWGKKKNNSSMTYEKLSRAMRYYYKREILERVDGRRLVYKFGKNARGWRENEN
# Method in brief: as §1
# [7] = target: SPI1 (Homo sapiens, UniProt P17947 1-270)
# Method in brief: as §1
# [8] = target: SPIB (Homo sapiens, UniProt Q01892 1-262)
# SPIB, sequence (Q01892 whole entry): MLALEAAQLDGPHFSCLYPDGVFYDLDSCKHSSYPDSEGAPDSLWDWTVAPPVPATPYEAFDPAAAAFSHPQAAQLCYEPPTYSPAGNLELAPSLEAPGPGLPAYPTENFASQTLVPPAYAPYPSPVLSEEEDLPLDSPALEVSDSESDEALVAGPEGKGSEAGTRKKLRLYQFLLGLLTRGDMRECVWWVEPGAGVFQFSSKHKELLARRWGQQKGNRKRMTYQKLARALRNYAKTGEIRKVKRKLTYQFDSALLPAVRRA
# Method in brief: as §1
# [9] = target: T6, ELK3 (Homo sapiens, UniProt P41970 1-407)
# T6 sequence: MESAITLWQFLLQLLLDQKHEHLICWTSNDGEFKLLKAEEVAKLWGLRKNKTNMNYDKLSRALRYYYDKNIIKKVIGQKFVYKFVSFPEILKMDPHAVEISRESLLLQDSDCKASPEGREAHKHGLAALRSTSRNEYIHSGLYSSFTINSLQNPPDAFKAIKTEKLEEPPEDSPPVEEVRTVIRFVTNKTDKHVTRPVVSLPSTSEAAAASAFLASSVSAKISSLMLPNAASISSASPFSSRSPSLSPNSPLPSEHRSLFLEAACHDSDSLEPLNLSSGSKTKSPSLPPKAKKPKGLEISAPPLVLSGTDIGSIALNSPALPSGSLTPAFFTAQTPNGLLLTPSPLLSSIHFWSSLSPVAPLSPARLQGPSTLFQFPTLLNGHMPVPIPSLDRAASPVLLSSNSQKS
# Method in brief: as §1
# [10] = target: T7, SPIC (Homo sapiens, UniProt Q8N5J4 1-248)
# T7 sequence: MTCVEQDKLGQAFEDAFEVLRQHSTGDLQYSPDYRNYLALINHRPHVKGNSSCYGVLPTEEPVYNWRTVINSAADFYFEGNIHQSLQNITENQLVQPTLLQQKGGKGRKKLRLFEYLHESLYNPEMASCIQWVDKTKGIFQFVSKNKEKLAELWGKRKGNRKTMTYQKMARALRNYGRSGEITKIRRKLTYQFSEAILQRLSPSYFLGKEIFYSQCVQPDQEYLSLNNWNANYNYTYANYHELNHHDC
# Method in brief: as §1
# [11] = target: ELF4 (Homo sapiens, UniProt Q99607 1-663)
# ELF4, sequence (Q99607 whole entry): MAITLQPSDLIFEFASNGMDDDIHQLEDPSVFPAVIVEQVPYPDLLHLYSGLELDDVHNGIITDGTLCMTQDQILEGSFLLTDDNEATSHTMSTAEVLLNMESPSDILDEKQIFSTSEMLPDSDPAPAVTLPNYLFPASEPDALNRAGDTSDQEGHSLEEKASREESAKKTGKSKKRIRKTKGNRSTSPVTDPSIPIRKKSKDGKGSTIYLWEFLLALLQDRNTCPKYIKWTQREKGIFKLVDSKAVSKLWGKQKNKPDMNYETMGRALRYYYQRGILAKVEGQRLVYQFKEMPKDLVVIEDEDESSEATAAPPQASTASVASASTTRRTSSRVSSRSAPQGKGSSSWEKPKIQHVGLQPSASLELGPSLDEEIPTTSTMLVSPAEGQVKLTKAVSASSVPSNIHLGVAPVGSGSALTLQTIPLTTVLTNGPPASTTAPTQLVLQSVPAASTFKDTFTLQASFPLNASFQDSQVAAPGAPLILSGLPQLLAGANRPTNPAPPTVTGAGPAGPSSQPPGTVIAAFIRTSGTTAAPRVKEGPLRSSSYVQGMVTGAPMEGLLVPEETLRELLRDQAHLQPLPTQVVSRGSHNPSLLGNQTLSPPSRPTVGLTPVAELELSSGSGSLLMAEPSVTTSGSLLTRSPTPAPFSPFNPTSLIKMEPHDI
# Method in brief: as §1
# [12] = target: T8, ELK4 (Homo sapiens, UniProt P28324-2 1-405)
# T8 sequence: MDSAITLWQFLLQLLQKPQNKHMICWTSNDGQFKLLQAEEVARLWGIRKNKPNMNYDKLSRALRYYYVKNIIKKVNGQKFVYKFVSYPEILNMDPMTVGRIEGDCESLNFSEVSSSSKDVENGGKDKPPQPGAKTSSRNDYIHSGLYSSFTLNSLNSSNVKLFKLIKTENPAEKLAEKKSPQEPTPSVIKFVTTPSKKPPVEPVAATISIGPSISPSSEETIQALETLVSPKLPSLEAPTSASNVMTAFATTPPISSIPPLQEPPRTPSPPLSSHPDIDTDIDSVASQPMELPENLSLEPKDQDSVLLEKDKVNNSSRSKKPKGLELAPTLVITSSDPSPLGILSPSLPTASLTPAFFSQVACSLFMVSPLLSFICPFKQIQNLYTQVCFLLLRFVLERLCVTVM
# Method in brief: as §1
# [13] = target: T9, ETV2 (Homo sapiens, UniProt O00321 1-342)
# T9 sequence: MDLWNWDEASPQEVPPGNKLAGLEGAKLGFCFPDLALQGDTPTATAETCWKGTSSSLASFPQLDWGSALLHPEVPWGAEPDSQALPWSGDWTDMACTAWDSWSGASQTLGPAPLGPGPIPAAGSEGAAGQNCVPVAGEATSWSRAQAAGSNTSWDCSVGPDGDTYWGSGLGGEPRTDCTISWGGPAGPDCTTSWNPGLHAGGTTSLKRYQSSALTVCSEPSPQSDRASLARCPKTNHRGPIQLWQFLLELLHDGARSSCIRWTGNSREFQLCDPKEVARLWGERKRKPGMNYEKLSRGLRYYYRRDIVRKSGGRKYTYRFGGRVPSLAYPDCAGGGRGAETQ
# Method in brief: as §1
# [14] = target: ETV1 (Homo sapiens, UniProt P50549 1-477)
# ETV1, sequence (P50549 whole entry): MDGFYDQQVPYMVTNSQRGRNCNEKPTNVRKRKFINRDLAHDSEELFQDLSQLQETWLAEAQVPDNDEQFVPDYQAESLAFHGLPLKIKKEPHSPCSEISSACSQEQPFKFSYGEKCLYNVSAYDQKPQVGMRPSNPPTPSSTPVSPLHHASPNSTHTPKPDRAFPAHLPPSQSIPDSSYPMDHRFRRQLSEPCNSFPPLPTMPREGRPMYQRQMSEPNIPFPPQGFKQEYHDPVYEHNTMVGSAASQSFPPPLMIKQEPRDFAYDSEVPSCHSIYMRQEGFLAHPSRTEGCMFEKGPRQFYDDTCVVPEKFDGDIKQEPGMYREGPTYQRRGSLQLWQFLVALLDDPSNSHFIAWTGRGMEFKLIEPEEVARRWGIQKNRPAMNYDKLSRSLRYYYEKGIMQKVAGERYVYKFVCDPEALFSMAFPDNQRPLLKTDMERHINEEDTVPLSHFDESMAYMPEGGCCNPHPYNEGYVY
# Method in brief: as §1
# [15] = target: T10, ERF (Homo sapiens, UniProt P50548 1-548)
# T10 sequence: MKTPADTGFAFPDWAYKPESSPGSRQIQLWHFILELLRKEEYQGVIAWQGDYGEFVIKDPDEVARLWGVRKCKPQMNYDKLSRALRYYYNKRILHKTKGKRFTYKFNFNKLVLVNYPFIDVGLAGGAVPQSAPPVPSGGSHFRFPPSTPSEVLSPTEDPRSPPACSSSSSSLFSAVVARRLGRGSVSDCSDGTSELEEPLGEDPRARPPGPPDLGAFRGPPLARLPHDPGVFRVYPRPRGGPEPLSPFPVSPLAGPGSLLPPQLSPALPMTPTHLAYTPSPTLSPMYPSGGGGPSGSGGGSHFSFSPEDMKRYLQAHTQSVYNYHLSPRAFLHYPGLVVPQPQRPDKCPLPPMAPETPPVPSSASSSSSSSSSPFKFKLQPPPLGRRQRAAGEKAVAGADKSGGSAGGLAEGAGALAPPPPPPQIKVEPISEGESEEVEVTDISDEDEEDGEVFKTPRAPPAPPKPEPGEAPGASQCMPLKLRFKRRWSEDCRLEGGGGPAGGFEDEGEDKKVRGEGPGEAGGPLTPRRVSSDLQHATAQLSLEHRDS
# Method in brief: as §1
# [16] = target: T11, ETV7 (Homo sapiens, UniProt Q9Y603 1-341)
# T11 sequence: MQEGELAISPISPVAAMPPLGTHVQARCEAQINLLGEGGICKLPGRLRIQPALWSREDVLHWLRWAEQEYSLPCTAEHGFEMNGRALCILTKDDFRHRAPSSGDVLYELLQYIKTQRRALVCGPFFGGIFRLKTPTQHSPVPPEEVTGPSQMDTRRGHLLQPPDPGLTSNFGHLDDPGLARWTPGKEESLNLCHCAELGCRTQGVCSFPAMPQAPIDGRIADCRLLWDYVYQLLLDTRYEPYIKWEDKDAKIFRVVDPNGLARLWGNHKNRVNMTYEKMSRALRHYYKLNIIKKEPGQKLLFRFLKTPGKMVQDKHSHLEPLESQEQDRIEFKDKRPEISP
# Method in brief: as §1
# [17] = target: T12, ETV3 (Homo sapiens, UniProt P41162-2 1-143)
# T12 sequence: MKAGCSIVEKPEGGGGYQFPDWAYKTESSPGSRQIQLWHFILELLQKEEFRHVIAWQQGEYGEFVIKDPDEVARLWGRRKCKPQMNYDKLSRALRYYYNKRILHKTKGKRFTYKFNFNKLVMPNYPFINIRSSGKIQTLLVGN
# Method in brief: as §1
# [18] = target: ETV6 (Homo sapiens, UniProt P41212 1-452)
# ETV6, sequence (P41212 whole entry): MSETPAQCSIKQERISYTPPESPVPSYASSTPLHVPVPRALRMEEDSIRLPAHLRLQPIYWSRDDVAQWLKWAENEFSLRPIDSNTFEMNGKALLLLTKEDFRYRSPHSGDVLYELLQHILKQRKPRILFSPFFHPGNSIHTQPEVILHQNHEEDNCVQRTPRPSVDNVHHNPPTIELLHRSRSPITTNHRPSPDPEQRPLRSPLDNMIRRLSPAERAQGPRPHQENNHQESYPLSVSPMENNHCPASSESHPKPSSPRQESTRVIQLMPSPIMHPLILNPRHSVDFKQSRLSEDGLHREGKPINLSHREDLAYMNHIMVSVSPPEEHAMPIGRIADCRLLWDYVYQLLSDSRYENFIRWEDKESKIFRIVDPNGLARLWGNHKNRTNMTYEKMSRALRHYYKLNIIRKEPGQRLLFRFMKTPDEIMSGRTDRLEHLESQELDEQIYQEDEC
# Method in brief: as §1
sequence,measurement,setting,value
ACCACG,binding signal,[1],"1.14 fold enrichment (6-mer frequency, TF over GST control)"
same,binding signal,[2],"1.16 fold enrichment (6-mer frequency, TF over GST control)"
same,binding signal,[3],"1.09 fold enrichment (6-mer frequency, TF over GST control)"
same,binding signal,[4],"1.06 fold enrichment (6-mer frequency, TF over GST control)"
same,binding signal,[5],"1.18 fold enrichment (6-mer frequency, TF over GST control)"
same,binding signal,[6],"1.04 fold enrichment (6-mer frequency, TF over GST control)"
same,binding signal,[7],"1.01 fold enrichment (6-mer frequency, TF over GST control)"
same,binding signal,[8],"1.04 fold enrichment (6-mer frequency, TF over GST control)"
same,binding signal,[9],"1.08 fold enrichment (6-mer frequency, TF over GST control)"
same,binding signal,[10],"1.08 fold enrichment (6-mer frequency, TF over GST control)"
same,binding signal,[11],"1.05 fold enrichment (6-mer frequency, TF over GST control)"
same,binding signal,[12],"1.11 fold enrichment (6-mer frequency, TF over GST control)"
same,binding signal,[13],"1.09 fold enrichment (6-mer frequency, TF over GST control)"
same,binding signal,[14],"1.05 fold enrichment (6-mer frequency, TF over GST control)"
same,binding signal,[15],"1.03 fold enrichment (6-mer frequency, TF over GST control)"
same,binding signal,[16],"1.04 fold enrichment (6-mer frequency, TF over GST control)"
same,binding signal,[17],"1.04 fold enrichment (6-mer frequency, TF over GST control)"
same,binding signal,[18],"1.02 fold enrichment (6-mer frequency, TF over GST control)"
